Holding throughout (assay): NCI-60 one-dose screen, 48 h (100 = growth as untreated, 0 = no growth, -100 = all killed)
Common to all, as to conditions: 10 µM

The test system of experiment [1] is DU-145 prostate.
Experiment [2] has as its system K-562 leukemia.
The subject of experiment [3] is MALME-3M melanoma.
Experiment [4] deals with MDA-MB-231 breast.
In experiment [5] the test system is RXF 393 renal.
Experiment [6] concerns SF-268 CNS.
Experiment [7] concerns SF-295 CNS.
Experiment [8] relates to SF-539 CNS.
Experiment [9] has as its system UACC-257 melanoma.
Experiment [10] concerns M14 melanoma.

Where “and” joins values, the source holds several entries; their conditions need not be identical. Identical values can stand only once. The panel holds about 83,000 compounds, 20% with a hit somewhere; the sample as a whole holds those more often.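 Interpretation: 100, growth as untreated; towards 0, rising growth inhibition; 0, no net growth; 0 to -100, cell death. Compounds scoring below 10 were considered active.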 Calls of active or inactive are those of the source.

Take `CC(=O)Nc1c2sscc-2n(C)c1=O`: the growth in experiment [1] was -100% (active); in experiment [2] it was -72.9% (active); in experiment [3], -89.7% (active); in experiment [4], -92.4% (active); in experiment [5], -92.5% (active); in experiment [6] it was -80.4% (active). For the same compound, the growth is -96.5% (active) in experiment [7], -94.9% (active) in [8], -44.5% (active) in [9] and -96.7% (active) in experiment [10].

Consider `O=C(CBr)Nc1ccc(Cl)cc1`, for which the growth is 105% (inactive) in experiment [1]; 12.8% (inactive) in [2]; 29.8% (inactive) in [3]; 64.4% (inactive) in experiment [4]; 97.7% (inactive) in [5]; 88.9% (inactive) in [6]. Moreover, the growth in experiment [7] is 103% (inactive); in [8], 105% (inactive); in [9], 99.7% (inactive); in experiment [10] it was 67.2% (inactive).

Consider `Cc1cc([N+](=O)[O-])c2ccccc2[n+]1[O-]`, for which the growth is -35.9% (active) and -37% (active) in experiment [1]; 1.04% (active) and -22.1% (active) in [2]; -20.8% (active) and -41% (active) in experiment [3]; -17.4% (active) and -36.7% (active) in [4]; -51.4% (active) and -66.4% (active) in [5]; -12.7% (active) and -10.4% (active) in experiment [6]. Also, the growth is -21% (active) and -59% (active) in experiment [7]; -49.2% (active) and -61.6% (active) in experiment [8]; 8.15% (active) and -28% (active) in experiment [9]; -80.7% (active) and -70.6% (active) in [10].

For `CC/C(=C/c1ccc(OC)cc1OC)[N+](=O)[O-]`, the growth in experiment [1] was 39.1% (inactive); in experiment [2], 3.65% (active); in experiment [3] it was 8.59% (active); in experiment [4] it was 18.4% (inactive); in experiment [5], -59.6% (active); in [6], 41.5% (inactive). Moreover, the growth is 101% (inactive) in experiment [7], -1.55% (active) in experiment [8], 45.8% (inactive) in [9] and 54% (inactive) in [10].

As for `COc1cc(/C=C(/C)[N+](=O)[O-])ccc1O`, the growth in experiment [1] is 21.7% (inactive) and 17.1% (inactive); in experiment [2] it was 2.31% (active) and 1.66% (active); in [3], 40% (inactive) and 1.16% (active); in experiment [4] it was 66.3% (inactive) and 50.5% (inactive); in experiment [5], -57.5% (active) and -94.8% (active); in [6], 47.5% (inactive) and 87.3% (inactive). The growth in [7] is 99.2% (inactive); in experiment [8], 57.2% (inactive) and 20.3% (inactive); in [9], 18.2% (inactive) and -56% (active); in [10], 39.6% (inactive).

For `O=C(O)c1cc(Cc2ccc(O)c(C(=O)O)c2)ccc1O` (tested in a mixture with another compound), the growth is 83% (inactive) in experiment [1]; 68.5% (inactive) in [2]; 89.6% (inactive) in experiment [3]; 66.8% (inactive) in [4]; 39.6% (inactive) in experiment [5]; 76.9% (inactive) in experiment [6]. The growth is 13.3% (inactive) in experiment [7], 79.2% (inactive) in experiment [8], 60.5% (inactive) in [9] and 80.5% (inactive) in experiment [10].

With `CN(CCCl)c1ccc(/C=C/C2=[N+](C)c3ccccc3C2(C)C)cc1`, the growth in [1] was 28.9% (inactive); in experiment [2], 26.9% (inactive); in [3], 23.5% (inactive); in experiment [4] it was 21.1% (inactive); in experiment [5], 82.3% (inactive); in experiment [6], 31.8% (inactive). In addition, the growth in [7] is 45.5% (inactive); in experiment [8], 14.4% (inactive); in [9], 30.8% (inactive); in experiment [10], 37.4% (inactive).

As for `COC12C(COC(N)=O)C3=C(C(=O)C(C)=C(N)C3=O)N1CC1C2N1C` (stereo not given), the growth in experiment [1] was -3.38% (active); in experiment [2] it was 50.1% (inactive); in experiment [3], 31.4% (inactive); in [4] it was 93.9% (inactive); in [5], 46% (inactive); in experiment [6], 45.8% (inactive). Also, the growth in experiment [7] is 17.3% (inactive); in experiment [8], 19.8% (inactive); in experiment [9], 16.6% (inactive); in experiment [10], 28.4% (inactive).

As for `O=[N+]([O-])/C=C/c1ccc(Cl)cc1[N+](=O)[O-]`, the growth was 75.2% (inactive) in experiment [1]; 9.32% (active) in [2]; 96.3% (inactive) in experiment [3]; 58.2% (inactive) in experiment [4]; -94.7% (active) in [5]; 59.1% (inactive) in experiment [6]. Moreover, the growth in experiment [7] was 91.6% (inactive); in experiment [8] it was -35.3% (active); in [9] it was 89.3% (inactive); in experiment [10], 55.3% (inactive).

Turning to `ClCc1ccc2ccccc2n1`, the growth in experiment [1] is 102% (inactive); in experiment [2] it was 72.3% (inactive); in experiment [3], 97.6% (inactive); in experiment [4], 102% (inactive); in [5] it was 95.5% (inactive); in [6] it was 80.5% (inactive). Also, the growth in experiment [7] was 87.3% (inactive); in [8] it was 106% (inactive); in experiment [9], 104% (inactive); in [10], 84.7% (inactive).

Regarding `O=[N+]([O-])c1ccc(N2CCOCC2)c2c1no[n+]2[O-]`, the growth in [1] was 6.63% (active); in experiment [2], -29.6% (active); in experiment [3], -12.6% (active); in [4] it was 34.3% (inactive); in experiment [5], -31.4% (active); in experiment [6], 4.58% (active). Also, the growth is 20.5% (inactive) in experiment [7], -22.3% (active) in experiment [8], 41% (inactive) in experiment [9] and 0.168% (active) in experiment [10].

On to `O=C1CCC(=O)N1SC(Cl)(Cl)Cl`, for which the growth was 120% (inactive) in experiment [1]; 95.3% (inactive) in experiment [2]; 118% (inactive) in experiment [3]; 113% (inactive) in experiment [4]; 108% (inactive) in experiment [5]; 109% (inactive) in experiment [6]. For the same compound, the growth in [7] was 117% (inactive); in experiment [8], 109% (inactive); in [9] it was 110% (inactive); in experiment [10], 108% (inactive).

`COc1cc([N+](=O)[O-])c2ncccc2c1[N+](=O)[O-]`: the growth in experiment [1] was 98.4% (inactive); in experiment [2], 29.4% (inactive); in experiment [3], 114% (inactive); in experiment [4], 78.2% (inactive); in experiment [5], 59.4% (inactive); in experiment [6] it was 52.6% (inactive). Moreover, the growth in experiment [7] is 94.3% (inactive); in [8], 13% (inactive); in experiment [9] it was 50.4% (inactive); in experiment [10], 65.8% (inactive).

(Values after PubChem BioAssay (NCI).)
